Among the data in the supplement of paper PMC5940239 are IC50 values, retold here.

The IC50 is the midpoint of a concentration-inhibition curve. Read a high IC50 as weaker potency in that assay.

Structures are written as SMILES.

For this experiment, the system named is Madurella mycetomatis MM55. To be noted: 7 days.
Compound `O=C(c1ccco1)N(CCCn1ccnc1)c1nc2c(Cl)cccc2s1` yielded an IC50 of 59.1 µM. That is a double-digit micromolar value.
Next, `O=C(Nc1ccc(N2CCNCC2)nc1)c1oc(-c2ccccc2)nc1C(F)(F)F`: 37.9 µM; `O=C1COCc2ccc(Br)cc2N1Cc1ccc(C(F)(F)F)cc1`: 45 µM.
Next, `CN1CCC(NCc2cccc(-c3ccc(S(=O)(=O)NCc4ccccc4)cc3)c2)CC1`: 40.8 µM.
Next, `COc1ccccc1CNC(=O)c1cc(C2CC2)nc2c1cnn2C(C)C`: 51.9 µM.
Compound `O=C(c1cc2ccccc2o1)N1CCN(Cc2ccc3c(c2)OCO3)CC1` yielded an IC50 of 45.1 µM.
Next, `CNCCC(Oc1ccc(C(F)(F)F)cc1)c1ccccc1` (configuration not stated): 10.1 µM; `CC(C)=CCC/C(C)=C\CNCCNC1C2CC3CC(C2)CC1C3` (configuration not stated): 10.2 µM; `Cc1ncc(-c2ccnc(Nc3ccc(S(C)(=O)=O)cc3)n2)n1C(C)C`: 65.9 µM.
The value for `COc1cccc(-n2nnnc2S(C)(=O)=O)c1` was 59.9 µM.
Next, `CCC(Sc1nc2ccccc2o1)C(=O)Nc1nccs1` (configuration not stated): 37.1 µM.
In turn, `O=C(Nc1ccc(N2CCNCC2)cc1)c1ccn2ncc(-c3cccc(Cl)c3)c2n1` yielded an IC50 of 2.95 µM.
The value for `c1ccc(Oc2ccc(-c3cc(N4CCNCC4)[nH]n3)cc2)cc1` was 35.1 µM; that for `O=C(c1ccc(F)cc1)N(CCNc1ccccc1)c1ccccc1` was 66.8 µM.
The value for `CNC(=O)c1nn(C)c2c1C(C)(C)Cc1cnc(Nc3ccc(N4CCN(C)CC4)cc3)nc1-2` was 10.7 µM; that for `Cc1ccc(NC(=O)CC2COc3ccccc3O2)cc1Cl` (configuration not stated) was 51.9 µM.
Next, `Cc1cc(C)n(-c2ccc(NC(=O)C3CCN(Cc4cnc(C)s4)CC3)cc2)n1`: 48.8 µM; `Cc1cc(OCC(=O)NCc2ccccc2)c2cc(Br)ccc2n1`: 67.9 µM.
For `Cc1ccc2[nH]c(C3CCCNC3)c(-c3ccncc3)c2c1` (configuration not stated), the IC50 came to 52.1 µM.
Next, `COc1cncc(-c2cncc(N3CCN(c4ccncc4)CC3)n2)c1`: 28.2 µM; `Cc1nn(C(=O)Nc2cccc(C(F)(F)F)c2)c(C)c1Sc1ncccn1`: 68.5 µM.
The value for `CN(C)c1cc(NC(=O)Nc2ccccc2)c2ccccc2n1` was 14.2 µM; that for `COc1ccc(OC(C)C(=O)Nc2ccc(Cl)cc2C)cc1` (configuration not stated) was 26.9 µM.
Compound `COc1cc(C2=NCCN2)cc2cc(-c3ccc(C4=NCCN4)cc3)oc12` came in with an IC50 of 48.3 µM. Compared with the last compound, the IC50 is about 1.8-fold higher.
`COC(=O)C1=C(C)NC(C)=C(C(=O)OC(C)C)C1c1cccc2nonc12` (configuration not stated) returned an IC50 of 45.1 µM.
Next, `O[C@@H](c1cc(C(F)(F)F)nc2c(C(F)(F)F)cccc12)[C@H]1CCCCN1`: 38.8 µM; `CC(C)(C(=O)Nc1ccc(F)cc1)n1cc(-c2ccccc2F)cn1`: 56.2 µM.
`Cc1cccc(Cn2ccc(NC(=O)c3ccc4c(c3)OCO4)n2)c1` gave an IC50 of 60.1 µM.
The value for `OCc1ccc(-c2cncc(Nc3cccc(Cl)c3)c2)cc1` was 63.6 µM; that for `O=C(COc1cccc(F)c1)Nc1nc(-c2ccccn2)cs1` was 8.85 µM; that for `CC(C)n1nc(-c2cc3c(Cl)cccc3[nH]2)c2c(N)ncnc21` was 52.5 µM.
The value for `N=C(N)Nc1ccc(-c2ccc(-c3ccc(N=C(N)N)c(Cl)c3)o2)cc1Cl` was 61.6 µM; that for `O=C(NC1CC1)c1ccc(N2CCOc3ccc(Cl)cc32)s1` was 34.5 µM; that for `CCN(CC)CCCCCCNc1cc(OC)cc2c(C)ccnc12` was 9.8 µM.
Next, `Cc1[nH]c2ccccc2c1C(c1cccs1)N1CCN(C)CC1` (configuration not stated): 12.7 µM.
As for `COc1ccc(-c2cc(NC(=O)c3ccc(F)cc3Cl)ccc2OC)cc1`, the IC50 was determined as 31.4 µM.
Next, `O=C(Nc1nnc(-c2ccc(Cl)cc2)o1)c1cccc(C(F)(F)F)c1`: 10.6 µM.
